Test results taken from PubChem BioAssay (NCATS).
Results filed as inconclusive are left out. Where a call stands in place of a potency, no number is given. Active and inactive are the calls of the source. The call rests on the fitted dose curve.

Tests used:
[1] = Cytotoxicity counterscreen for inhibitors of SARS-CoV-2 cell entry (AID 1645845); conditions: cell viability (SARS-CoV-2 entry assay cells); series mostly up to 57.1 µM; further: nearly all actives have a fitted effect of over 50% in size
How it was run: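 HEK293-ACE2 cells (Expi293F stably expressing human ACE2) seeded overnight, then compound for 1 h plus 48 h at 37C. Viability as ATP content by luminescence; normalized to wells with cells and media-only wells.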

[2] = Primary qHTS to identify inhibitors of SARS-CoV-2 cell entry (AID 1645846); conditions: SARS-CoV-2 pseudovirus cell entry assay, luminescence; activity change, negative = inhibition: at 57.1 µM (top of the series) unless noted; series mostly up to 57.1 µM; further: nearly all actives have a fitted effect of over 45% in size
How it was run: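 Entry measured by luciferase signal 48 h after adding SARS-CoV-2-S pseudotyped MLV particles to HEK293-ACE2 cells preincubated 1 h with compounds. Normalisation: bald particles and spike particles.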

SMILES | Potency [1] | Potency [2] | activity change, negative = inhibition [2]
CCOC(=O)c1ccc(C#Cc2ccc3c(c2)C(C)(C)CCS3)nc1 | inactive | inactive | 
NCC1CCC(C(=O)Oc2ccc(CCC(=O)O)cc2)CC1 (centres undefined) | inactive | inactive | 
CN1C(=O)CC(c2ccccc2)C1=O (centres undefined) | inactive |  | -27.2%
CN1CCN(c2c(F)cc3c(=O)c(C(=O)O)cn(CCF)c3c2F)CC1 | inactive |  | 2.09%
C[C@]12CC[C@@H]3c4ccc(O)cc4CC[C@H]3[C@@H]1CC[C@@H]2OC(=O)CCC1CCCC1 | inactive |  | -19.7%
COc1cc(OC)cc(OC)c1 | inactive | inactive | 
Clc1ccc(Nc2nnc(Cc3ccncc3)c3ccccc23)cc1 | inactive |  | -4.34%
CN(CCCN1c2ccccc2CCc2ccccc21)CC(=O)c1ccc(Cl)cc1 | inactive |  | -5.87%
CC1(C)OC[C@@H](COC(=O)CCc2ccc(OC[C@@H](O)CNCCNC(=O)N3CCOCC3)cc2)O1 | inactive |  | -4.74%
CCOc1ccccc1C(N)=O | inactive | inactive | 
CN1CCC(=C2c3ccccc3CC(=O)c3sccc32)CC1 | inactive |  | -26%
OCCN1CCN(CCCN2c3ccccc3C=Cc3ccccc32)CC1 | inactive |  | -17.2%
COc1ccccc1OC(=O)Oc1ccccc1OC | inactive | inactive | 
COc1nc(C)nc(Cl)c1NC1=NCCN1 | inactive | inactive | 
COc1ccc2c(c1)c(CC(=O)O)c(C)n2C(=O)c1ccc(Cl)cc1 | inactive | inactive | 
NS(=O)(=O)c1cc2c(cc1Cl)NCNS2(=O)=O | inactive | inactive | 
CC(=O)Oc1ccc2c(c1)CC[C@@H]1[C@@H]2CC[C@]2(C)[C@@H](O)CC[C@@H]12 | inactive |  | -11%
